PubChem BioAssay (NCI)
The panel holds about 83,000 compounds, 20% with a hit somewhere; the sample as a whole holds those more often.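 Values shown are percent growth following 48 h exposure of cells in 96-well plates to a single concentration of compound; below 10 was considered active.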 Unmarked numbers belong to inactive results. Calls of active or inactive are those of the source.

The compounds below were run on PC-3 prostate (assay: NCI-60 one-dose screen, 48 h (100 = growth as untreated, 0 = no growth, -100 = all killed)). Settings: 10 µM unless noted.

| SMILES | growth |
| --- | --- |
| COc1ccc(NC(=O)Nc2ccc(OCc3ccc(F)cc3)cc2)cc1 | 79.7% |
| COc1ccc(/C=C/c2nc3ccccc3n3c(-c4ccc(Cl)cc4)nnc23)cc1 | 77.1% |
| CC1(C)CC[C@]2(C(=O)O)CC[C@]3(C)C(=CCC4[C@@]5(C)C[C@@H](O)[C@@H]6OC(c7ccccc7Br)OC[C@@]6(C)C5CC[C@]43C)C2C1 (some centres undefined) | 13.1% |
| CC(=O)OCC1OC(OC2C(COC(C)=O)OC(n3cc(COc4ccc5ccc(=O)oc5c4)nn3)C(OC(C)=O)C2OC(C)=O)C(OC(C)=O)C(OC(C)=O)C1OC(C)=O (centres undefined) | 98.8% |
| COc1ccc(Cc2nn(CC(=O)N/N=C/c3ccc(F)cc3)c(=O)c3c(C)noc23)cc1 | 35.9% |
| O=C(c1ccccc1)C(c1c[nH]c2ccccc12)c1c[nH]c2ccccc12 | 38.6% |
| N=C1N=C(SCc2nc3ccccc3[nH]2)NC(=O)/C1=C/c1ccc(Cl)cc1 | 107% |
| Cn1cc(-c2cc3nc(-c4c[nH]c5ccc(Cl)cc45)cc(N)n3n2)c2ccccc21 | -80.9% (active) |
| CC1(C)CC[C@]2(C(=O)O)CC[C@]3(C)C(=CCC4[C@@]5(C)C[C@@H](O)[C@@H]6OC(c7ccco7)OC[C@@]6(C)C5CC[C@]43C)C2C1 (some centres undefined) | 20.8% |
| COc1ccc(C2CC(c3ccc(S(=O)(=O)NCCNc4nc(Nc5ccc(F)cc5)nc(N(C)C)n4)cc3)=Nc3c(N)nc(N)nc3N2)cc1 (centres undefined) | 53.7% |
| O=C(Nc1ccccc1)N1CCN(c2cc(-c3cn(-c4ccccc4)nc3-c3cccc(O)c3)ccn2)CC1 | 43% |
| CNS(=O)(=O)c1ccc(Nc2ccc(C(F)(F)F)cc2)c(-c2cn(C)cn2)c1 | 57.6% |
| CCS(=O)(=O)N1CCCC(C(=O)Nc2nc3ccc(NC(=O)c4ccc(F)c(OC)c4F)cc3s2)C1 (centres undefined) | 50.6% |
| COc1ccc(CCC2c3c(cc4c(c3OC)OCO4)CCN2C)cc1 (centres undefined) | 3.75% (active) |
| Nc1nc(-c2ccccc2)c(N=Nc2ccc([N+](=O)[O-])cc2Cl)s1 | 77.7% |
| CN(C)c1nc(NCCNS(=O)(=O)c2ccc(C3=Nc4c(N)nc(N)nc4NC(c4ccccc4)C3)cc2)nc(Nc2ccc(F)cc2)n1 (centres undefined) | 26.5% |
| N/C(=N\c1nc2ccccc2s1)NC(=O)Nc1ccc(Cl)cc1Cl | -2.3% (active) |
| CCCCn1c(O)c(N=Nc2nc(-c3cc4ccccc4oc3=O)cs2)c2cc(Br)ccc21 | 97.4% |
| Cc1cccc(-c2nc(Nc3cccc(S(N)(=O)=O)c3)c3ccccc3n2)c1 | 39.8% |
| Cn1cc(-c2cc(N)n3nc(-c4cn(C)c5ccccc45)cc3n2)c2cc(Br)ccc21 | -34% (active) |
| COc1cc2c(c(OC)c1OC)C(=O)CC(c1cccc(NC(=O)c3cc(NC(=O)[C@H](C)N)ccc3Cl)c1)O2 (some centres undefined) | 22% |
| C#CCOc1cc(N(CC)CC)ccc1C(C(=O)NC(C)(C)C)N(C(=O)C1CCc2cc(F)ccc2O1)c1cc(C)cc(C)c1 (centres undefined) | 13.2% |
| Cc1ccc(C2=NN(c3nc(-c4cc5ccccc5oc4=O)cs3)C(c3ccc(C)cc3)C2)cc1 (centres undefined) | 99.9% |
| Cn1cc(-c2nc(N)nnc2-c2c[nH]c3ccc(F)cc23)c2cc(Br)cnc21 | 8.22% (active) |
